Test results from PubChem BioAssay (Tox21).
Where “and” joins values, the source holds several entries; their conditions need not be identical. Equal entries are not always repeated. Inconclusive results are not listed. Where a call stands in place of a potency, no number is given. Calls of active or inactive are those of the source. Unless noted, calls come from the whole dose curve; as a rule, active = well fitted curve in the direction sought with a large enough effect in the repeat runs; inconclusive = weak or mixed curves; inactive = no such curve, though single readings can be large; an effect the other way counts as inactive or inconclusive.

How the values were obtained:
[1] = qHTS assay to identify aromatase inhibitors - cell viability counter screen (AID 743084);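 note: cells stimulated with testosterone during compound exposure; nearly all actives have a fitted effect of over 55% in size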
[2] = molecular target: Aryl hydrocarbon receptor (Homo sapiens) (UniProt P35869); test: qHTS assay to identify small molecule that activate the aryl hydrocarbon receptor (AhR) signaling pathway (AID 743085); note: nearly all actives have a fitted effect of over 15% in size; note: potency is the fitted concentration of half-maximal effect;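 for activation: HG2L7.5c1 human HepG2 liver cells with stably integrated DRE-driven firefly reporter; series mostly up to about 70 µM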
Method in brief: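 Stably transfected human liver carcinoma cells (HG2L7.5c1; 20 DRE-firefly luciferase) were incubated 5 h, dosed, and kept 24 h at 37C. Agonism was scored from increased luciferase luminescence.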

[3] = qHTS assay to identify small molecule that activate the aryl hydrocarbon receptor (AhR) signaling pathway - cell viability counter screen (AID 743086);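 note: HepG2 liver cells carrying the AhR DRE luciferase reporter; series mostly up to about 70 µM; nearly all actives have a fitted effect of over 45% in size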
Method in brief: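 Cytotoxicity counter screen: CellTiter-Fluor signal (30 min, 37 C) in 4000 HepG2 cells/well carrying the DRE-luciferase reporter, following 24 h compound exposure at 37 C.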

[4] = molecular target: Peroxisome proliferator-activated receptor gamma (Homo sapiens) (UniProt P37231); test: qHTS assay to identify small molecule agonists of the peroxisome proliferator-activated receptor gamma (PPARg) signaling pathway (AID 743094; active = well fitted activation curve with a large enough effect in the signal ratio in the repeat runs, not every such curve was filed as active; the % refers to the signal ratio)
Method in brief: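 Cells from the PPARg UAS-bla HEK293H line are plated and incubated 5 h at 37C. Compounds in DMSO are pinned in and left 17 h at 37C. LiveBLAzer B/G substrate is then added for 1 h at room temperature before fluorescence is measured.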

[5] = molecular target: Peroxisome proliferator-activated receptor gamma (Homo sapiens) (UniProt P37231); test: qHTS assay to identify small molecule antagonists of the peroxisome proliferator-activated receptor gamma (PPARg) signaling pathway (AID 743191; calls by dose curve; note: series mostly up to about 63 µM; nearly all actives have a fitted effect of over 30% in size)
Method in brief: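 Beta-lactamase reporter under UAS control in HEK293H PPARg-bla cells; compound treatment 17 h at 37C. Read-out: fluorescence intensity after 1 h room-temperature incubation with LiveBLAzer B/G FRET substrate.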

[6] = qHTS assay to identify small molecule antagonists of the peroxisome proliferator-activated receptor gamma (PPARg) signaling pathway - cell viability counter screen (AID 743194); note: nearly all actives have a fitted effect of over 55% in size
Method in brief: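 Viability was measured as CellTiter-Glo luminescence in GeneBLAzer PPARg UAS-bla HEK293H cells. These cells had been exposed 17 h at 37 C to compounds together with rosiglitazone at 50 nM final, with the beta-lactamase readout taken in the same wells.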

[7] = qHTS assay for small molecule agonists of the antioxidant response element (ARE) signaling pathway - cell viability counter screen (AID 743203; calls by dose curve; note: nearly all actives have a fitted effect of over 55% in size)
Method in brief: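 Cytotoxicity was tested in parallel with the ARE reporter screen. ARE-bla HepG2 cells were exposed to compounds for 16 hrs, and viability was taken from CellTiter-Glo luminescence.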

[8] = qHTS assay for small molecule activators of the heat shock response signaling pathway - cell viability counter screen (AID 743209); note: nearly all actives have a fitted effect of over 50% in size
Method in brief: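 Cytotoxicity counter screen run in parallel with the HSE beta-lactamase reporter, using the same wells. HeLa HSE-bla cells received compound for 5 h at 37 C; ATP-based CellTiter-Glo luminescence was measured after 30 min at room temperature.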

[9] = qHTS assay for small molecule activators of the heat shock response signaling pathway (AID 743210; active = well fitted activation curve with a large enough effect in the signal ratio in the repeat runs, with a control signal flat, not every such curve was filed as active; the % refers to the signal ratio;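 note: HeLa cells with beta-lactamase reporter driven by heat shock elements; series mostly up to about 63 µM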)
Method in brief: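 Fluorescence from a cleaved B/G FRET substrate (2.5 h, room temp) reports HSE-driven beta-lactamase in HeLa cells treated 5 h at 37 C with DMSO-dissolved compounds.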

[10] = qHTS assay to identify small molecule agonists of the peroxisome proliferator-activated receptor delta (PPARd) signaling pathway - cell viability counter screen (AID 743211); note: nearly all actives have a fitted effect of over 55% in size
Method in brief: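 In the same wells used for beta-lactamase reporter measurement, cytotoxicity is scored by CellTiter-Glo. HEK293H PPARd-bla cells receive compound for 17 h at 37C following a 5 h settling period.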

[11] = molecular target: Peroxisome proliferator-activated receptor delta (Homo sapiens) (UniProt Q03181); test: qHTS assay to identify small molecule agonists of the peroxisome proliferator-activated receptor delta (PPARd) signaling pathway (AID 743212; calls by dose curve)
Method in brief: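 Steps: seed PPARd-bla HEK293H cells; incubate 5 h, 37 C, 5% CO2; add compounds in DMSO; incubate, 37 C; add LiveBLAzer B/G FRET substrate; hold 2 h at room temperature; measure fluorescence.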

[12] = qHTS assay to identify small molecule antagonists of the peroxisome proliferator-activated receptor delta (PPARd) signaling pathway - cell viability counter screen (AID 743213); note: nearly all actives have a fitted effect of over 50% in size
Method in brief: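 Same-well viability: cells pre-incubated 5 h, dosed with compound plus 300 nM L165041, kept 17 h at 37 C, FRET substrate 2 h RT, then CellTiter-Glo 30 min RT and luminescence.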

[13] = molecular target: Peroxisome proliferator-activated receptor delta (Homo sapiens) (UniProt Q03181); test: qHTS assay to identify small molecule antagonists of the peroxisome proliferator-activated receptor delta (PPARd) signaling pathway (AID 743215; active = well fitted inhibition curve with a large enough effect in the signal ratio in the repeat runs, not every such curve was filed as active; the % refers to the signal ratio;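 note: cells stimulated with agonist L165041 at 300 nM final during compound exposure; series mostly up to about 62 µM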)
Method in brief: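 Cells: HEK293H with a UAS-driven beta-lactamase reporter responsive to PPARd. Compounds were co-added with L165041 (300 nM, final) and incubated 17 h at 37 C before a 2 h room-temperature FRET substrate step and fluorescence reading.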

[14] = qHTS assay to identify small molecule agonists of the farnesoid-X-receptor (FXR) signaling pathway - cell viability counter screen (AID 743218); note: nearly all actives have a fitted effect of over 45% in size
Method in brief: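 Cells were seeded, left 5 h at 37 C and 5% CO2, then dosed with compound in DMSO for 16 h. After the beta-lactamase FRET read, CellTiter-Glo was added and luminescence measured 30 min later.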

[15] = molecular target: Bile acid receptor (Homo sapiens) (UniProt Q96RI1); test: qHTS assay to identify small molecule agonists of the farnesoid-X-receptor (FXR) signaling pathway (AID 743220; active = well fitted activation curve with a large enough effect in the signal ratio in the repeat runs, not every such curve was filed as active; the % refers to the signal ratio)
Method in brief: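 FXR-UAS-bla HEK 293T cells carrying a UAS-driven beta-lactamase reporter were plated for 5 h at 37C/5% CO2, then exposed to DMSO-dissolved Tox21 10K compounds for 16 h at 37C. A LiveBLAzer B/G FRET substrate was loaded for 2 h at room temperature before fluorescence reading.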

[16] = qHTS assay to identify small molecule antagonists of the farnesoid-X-receptor (FXR) signaling pathway - cell viability counter screen (AID 743221; active = well fitted cell-killing curve with a large enough effect in the repeat runs, not every such curve was filed as active; note: nearly all actives have a fitted effect of over 50% in size)
Method in brief: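 Here viability was scored by luminescence after CellTiter-Glo addition to wells already read for beta-lactamase. Prior treatment: compound plus CDCA (50 uM final), 16 h, 37 C, HEK 293T FXR-bla cells.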

[17] = qHTS assay for small molecule agonists of the antioxidant response element (ARE) signaling pathway (AID 743202; active = well fitted activation curve with a large enough effect in the signal ratio in the repeat runs, not every such curve was filed as active; the % refers to the signal ratio)
Method in brief: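 Beta-lactamase reporter activity, read as fluorescence intensity, reflects ARE/Nrf2 pathway induction in HepG2 cells after 16 h compound exposure at 37 C; substrate loading was 2 h at room temperature.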

[18] = molecular target: Vitamin D3 receptor (Homo sapiens) (UniProt P11473); test: qHTS assay to identify small molecule agonists of the vitamin D receptor (VDR) signaling pathway (AID 743222; calls by dose curve)
Method in brief: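 Cells carrying a VDR-driven beta-lactamase reporter are seeded at 2,000 per well and rested 4 h. Compounds in DMSO are added for 16 h at 37C, and FRET substrate fluorescence is measured after 2 h at room temperature.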

[19] = molecular target: Vitamin D3 receptor (Homo sapiens) (UniProt P11473); test: qHTS assay to identify small molecule antagonists of the vitamin D receptor (VDR) signaling pathway (AID 743223; active = well fitted inhibition curve with a large enough effect in the signal ratio in the repeat runs, not every such curve was filed as active; the % refers to the signal ratio)
Method in brief: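 Inhibition of agonist-driven VDR signalling is scored in VDR-bla cells: 3 nM final 1alpha,25-dihydroxyvitamin D3 plus compound, 16 h at 37C, then beta-lactamase detection by FRET substrate fluorescence after 2 h.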

Peroxisome proliferator-activated receptor gamma (Homo sapiens), sequence (P37231 whole entry, looked up): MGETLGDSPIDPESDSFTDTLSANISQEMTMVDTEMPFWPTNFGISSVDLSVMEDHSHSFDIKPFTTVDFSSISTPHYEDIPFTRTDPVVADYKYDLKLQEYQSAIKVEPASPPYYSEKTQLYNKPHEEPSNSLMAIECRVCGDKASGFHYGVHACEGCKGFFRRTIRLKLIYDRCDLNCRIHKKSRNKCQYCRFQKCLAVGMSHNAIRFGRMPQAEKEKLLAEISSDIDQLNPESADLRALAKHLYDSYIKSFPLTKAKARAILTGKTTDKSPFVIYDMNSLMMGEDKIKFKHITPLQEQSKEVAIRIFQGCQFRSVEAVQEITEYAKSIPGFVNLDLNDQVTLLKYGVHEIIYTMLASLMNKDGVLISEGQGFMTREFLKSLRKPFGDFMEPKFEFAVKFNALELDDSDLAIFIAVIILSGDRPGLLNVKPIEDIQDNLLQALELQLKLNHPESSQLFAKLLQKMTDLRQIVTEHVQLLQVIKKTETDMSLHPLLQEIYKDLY
Vitamin D3 receptor (Homo sapiens), sequence (P11473 whole entry, looked up): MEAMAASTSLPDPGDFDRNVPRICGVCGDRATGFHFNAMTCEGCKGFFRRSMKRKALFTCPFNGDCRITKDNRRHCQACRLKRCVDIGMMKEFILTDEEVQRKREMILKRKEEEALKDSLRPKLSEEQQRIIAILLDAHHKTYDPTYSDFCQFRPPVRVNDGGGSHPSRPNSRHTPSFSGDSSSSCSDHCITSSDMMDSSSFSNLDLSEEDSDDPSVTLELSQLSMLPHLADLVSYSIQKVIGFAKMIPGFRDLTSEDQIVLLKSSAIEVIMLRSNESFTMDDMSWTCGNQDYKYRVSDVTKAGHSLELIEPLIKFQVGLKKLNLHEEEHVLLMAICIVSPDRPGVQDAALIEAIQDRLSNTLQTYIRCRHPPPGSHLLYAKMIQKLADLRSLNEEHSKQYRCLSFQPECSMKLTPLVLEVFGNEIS
Aryl hydrocarbon receptor (Homo sapiens), sequence (P35869 whole entry, looked up): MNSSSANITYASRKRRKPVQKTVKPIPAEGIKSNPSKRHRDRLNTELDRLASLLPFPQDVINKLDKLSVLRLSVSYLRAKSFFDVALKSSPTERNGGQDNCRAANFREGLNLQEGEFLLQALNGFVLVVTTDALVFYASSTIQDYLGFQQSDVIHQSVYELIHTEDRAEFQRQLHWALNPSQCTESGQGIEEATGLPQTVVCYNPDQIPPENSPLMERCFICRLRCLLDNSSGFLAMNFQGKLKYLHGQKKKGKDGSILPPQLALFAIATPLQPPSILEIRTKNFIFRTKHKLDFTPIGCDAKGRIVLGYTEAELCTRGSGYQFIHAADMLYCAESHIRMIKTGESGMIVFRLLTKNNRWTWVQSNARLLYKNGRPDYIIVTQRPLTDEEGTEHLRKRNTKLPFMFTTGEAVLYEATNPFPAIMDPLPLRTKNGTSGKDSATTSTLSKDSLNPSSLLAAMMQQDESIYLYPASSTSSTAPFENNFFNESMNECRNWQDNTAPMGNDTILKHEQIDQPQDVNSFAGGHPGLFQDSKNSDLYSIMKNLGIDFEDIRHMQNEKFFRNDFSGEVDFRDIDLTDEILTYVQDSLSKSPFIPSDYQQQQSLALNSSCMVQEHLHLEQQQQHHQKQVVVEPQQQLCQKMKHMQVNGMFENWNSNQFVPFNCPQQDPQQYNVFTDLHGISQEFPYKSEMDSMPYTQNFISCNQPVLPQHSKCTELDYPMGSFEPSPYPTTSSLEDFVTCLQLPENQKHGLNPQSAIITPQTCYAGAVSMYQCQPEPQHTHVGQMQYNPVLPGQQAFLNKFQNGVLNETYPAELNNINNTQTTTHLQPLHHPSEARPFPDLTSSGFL
Bile acid receptor (Homo sapiens), sequence (Q96RI1 whole entry, looked up): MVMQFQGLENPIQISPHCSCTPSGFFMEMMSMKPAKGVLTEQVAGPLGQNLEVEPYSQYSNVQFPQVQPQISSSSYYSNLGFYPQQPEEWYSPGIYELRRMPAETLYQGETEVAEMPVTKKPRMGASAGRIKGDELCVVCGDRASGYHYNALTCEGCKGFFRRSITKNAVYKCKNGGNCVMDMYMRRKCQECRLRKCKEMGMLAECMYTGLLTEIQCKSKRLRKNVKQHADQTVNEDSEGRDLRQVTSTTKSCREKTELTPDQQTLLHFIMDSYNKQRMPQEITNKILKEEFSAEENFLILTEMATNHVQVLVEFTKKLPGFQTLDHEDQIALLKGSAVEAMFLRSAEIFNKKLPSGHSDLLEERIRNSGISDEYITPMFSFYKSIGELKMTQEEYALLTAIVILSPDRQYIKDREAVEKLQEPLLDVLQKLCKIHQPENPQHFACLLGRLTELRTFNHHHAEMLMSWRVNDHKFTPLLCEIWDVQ
Peroxisome proliferator-activated receptor delta (Homo sapiens), sequence (Q03181 whole entry, looked up): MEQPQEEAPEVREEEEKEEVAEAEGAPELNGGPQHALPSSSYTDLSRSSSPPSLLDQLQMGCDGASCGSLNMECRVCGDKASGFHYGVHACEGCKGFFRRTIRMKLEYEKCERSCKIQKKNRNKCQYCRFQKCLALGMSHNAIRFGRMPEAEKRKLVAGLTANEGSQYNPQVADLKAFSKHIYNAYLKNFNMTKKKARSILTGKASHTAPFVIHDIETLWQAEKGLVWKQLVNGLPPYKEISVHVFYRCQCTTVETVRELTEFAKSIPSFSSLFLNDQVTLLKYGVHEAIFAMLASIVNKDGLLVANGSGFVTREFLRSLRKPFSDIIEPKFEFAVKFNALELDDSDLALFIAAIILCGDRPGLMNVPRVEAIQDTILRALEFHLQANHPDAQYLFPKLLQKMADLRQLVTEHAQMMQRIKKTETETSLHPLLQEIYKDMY

| Compound | Potency [1] | Potency [2] | outcome [3] | outcome [4] | Potency [5] | outcome [6] | Potency [7] | Potency [8] | Potency [9] | Potency [10] | outcome [11] | outcome [12] | outcome [13] | Potency [14] | outcome [15] | Potency [16] | Potency [17] | outcome [18] | outcome [19] |
| --- | --- | --- | --- | --- | --- | --- | --- | --- | --- | --- | --- | --- | --- | --- | --- | --- | --- | --- | --- |
| Cc1cccc(C)c1N | inactive | inactive | inactive | inactive | inactive | inactive | inactive | inactive | inactive | inactive | inactive | inactive | inactive | inactive | inactive | inactive | – | – | – |
| O=[N+]([O-])c1ccc(Cl)c(Cl)c1 | inactive | inactive | inactive | inactive | – | inactive | inactive | inactive | inactive | inactive | inactive | inactive | inactive | inactive | inactive | inactive | inactive | inactive | inactive |
| c1ccc2c(c1)CCCC2 | inactive | inactive | inactive | inactive | inactive | inactive | – | inactive | inactive | inactive | – | inactive | – | inactive | inactive | inactive | inactive | inactive | inactive |
| COP(=S)(OC)Oc1ccc(SC)c(C)c1 | inactive | 26.6 µM (active) and 30.3 µM (active) and 24.3 µM (active) | inactive | inactive | inactive | inactive | inactive | inactive | inactive | inactive | inactive | inactive | inactive | inactive | – | inactive | – | inactive | inactive |
| C=CC#N | inactive | inactive | inactive | inactive | inactive | inactive | – | inactive | inactive | inactive | – | inactive | – | inactive | – | inactive | – | inactive | inactive |
| O=[N+]([O-])c1cc([As](=O)(O)O)ccc1O | inactive | inactive | inactive | inactive | inactive | inactive | inactive | inactive | inactive | inactive | inactive | inactive | inactive | inactive | – | inactive | – | inactive | inactive |
| COS(=O)(=O)OC | inactive | inactive | inactive | inactive | inactive | inactive | inactive | inactive | inactive | inactive | inactive | inactive | inactive | inactive | – | inactive | – | inactive | inactive |
| O=C(O)COc1ccccc1 | inactive | inactive | inactive | inactive | inactive | inactive | – | inactive | inactive | inactive | inactive | inactive | inactive | inactive | – | inactive | inactive | inactive | inactive |
